Screening data from PubChem BioAssay.
This is a sample that favours compounds with a hit; in the whole collection about 5.3% have one here.
TDP1 block – TDP1 (human) enzyme inhibition. Q9NUW8. 350,000 compounds, 0.28% hits. recombinant TDP1, AlphaScreen DNA substrate cleavage. Potency, µM (doses to about 130 µM), for the others: top-dose activity change, negative = inhibition, usual class: inhibitors; note: potency is the fitted concentration of half-maximal effect; % is set by controls: 0 for no effect and ±100 for the full control effect; nearly all actives have a fitted effect of over 40% in size
Target sequence (Q9NUW8 whole entry, looked up): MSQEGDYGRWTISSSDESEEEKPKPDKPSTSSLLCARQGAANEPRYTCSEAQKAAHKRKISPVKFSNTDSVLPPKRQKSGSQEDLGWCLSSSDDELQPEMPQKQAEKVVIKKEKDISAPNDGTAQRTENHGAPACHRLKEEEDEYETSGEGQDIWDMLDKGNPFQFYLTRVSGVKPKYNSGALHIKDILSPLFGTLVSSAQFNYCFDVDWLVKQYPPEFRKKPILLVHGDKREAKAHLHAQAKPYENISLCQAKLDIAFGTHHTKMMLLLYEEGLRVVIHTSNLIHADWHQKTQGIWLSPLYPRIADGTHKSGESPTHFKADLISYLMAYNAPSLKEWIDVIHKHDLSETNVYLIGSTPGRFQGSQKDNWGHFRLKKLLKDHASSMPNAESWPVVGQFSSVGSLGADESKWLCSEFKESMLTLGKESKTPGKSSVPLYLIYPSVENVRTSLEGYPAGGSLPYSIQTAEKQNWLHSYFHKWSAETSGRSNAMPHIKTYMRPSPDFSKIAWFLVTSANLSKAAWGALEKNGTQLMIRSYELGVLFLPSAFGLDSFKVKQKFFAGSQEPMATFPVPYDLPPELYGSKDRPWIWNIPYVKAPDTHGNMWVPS
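Recombinant human Tdp1 (E. coli-expressed, 1 nM final) preincubated with compounds 15 min at room temperature, then 5'-biotin/3'-phosphotyrosine-FITC DNA substrate (15 nM final) added for 5 min. AlphaScreen beads (10 ug/ml final) added 10 min; cleavage lowers signal.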
Six1-Eya2 inh – Six1/Eya2 interaction inhibition; Q15475+O00167; AlphaScreen GST-Six1/His-Eya2 binding, biochemical; active compounds read low; activity change, % (no concentration beside the values); 360,000 compounds, 0.56% hits; AID 651725; in the data active = activity change below about -65%; inconclusive = mostly about -30% to -63%; note: % is set by controls: 0 for no effect and ±100 for the full control effect
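AlphaScreen with GST-Six1 and His-Eya2 (5X mix: 250 nM and 500 nM), glutathione donor and nickel acceptor beads; buffer 50 mM Tris pH 8.0, 300 mM NaCl, 1 mM TCEP; 1 h at 37 C in the dark.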
JMJD2A Tudor inh – JMJD2A Tudor domain (human) inhibition | O75164 | AlphaScreen JMJD2A-Tudor / H3K4me3 peptide binding | Potency, µM (highest dose often 114 µM), for the others: at the highest dose activity change, negative = inhibition, most hits filed as inhibitors | 390,000 compounds, 4.4% hits; note: potency is the fitted concentration of half-maximal effect; % is set by controls: 0 for no effect and ±100 for the full control effect; nearly all actives have a fitted effect of over 50% in size
CtBP-E1A inh – inhibitors of CtBP/E1A interaction; activity change, % (no concentration beside the values); AID 651724; 340,000 compounds, 0.49% hits; AlphaScreen GST-E1A/His-CtBP binding, 1536-well; active compounds read low; in the data active = activity change below about -65%; inconclusive = mostly about -30% to -63%; note: % is set by controls: 0 for no effect and ±100 for the full control effect
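AlphaScreen with 125 nM GST-E1A and 125 nM His-CtBP (5X stocks) in Tris pH 8.0, 300 mM NaCl, BSA, Tween 20, TCEP. Compounds preincubated 2 h at 37 deg C, then glutathione donor/nickel acceptor beads added for 1 h at 37 deg C in dark.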
BAZ2B block – blocks human BAZ2B; AlphaScreen BAZ2B-H3K14Ac peptide displacement; 360,000 compounds, 4.4% hits; Potency, µM (top dose mostly 114 µM), for inactives: at the highest dose activity change, negative = inhibition, usual class: inhibitors; Q9UIF8; note: potency is the fitted concentration of half-maximal effect; % is set by controls: 0 for no effect and ±100 for the full control effect; nearly all actives have a fitted effect of over 60% in size
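In this displacement format the biotinylated H3(5-23) peptide acetylated at Lys14 serves as ligand at 50 nM, with BAZ2B at 50 nM in PBS pH 7.4 containing 0.01% Tween-20. Donor and acceptor beads are 10 ug/mL final.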
HP1b chromo inh – blocks HP1-beta chromodomain binding to methylated histone tails | P83916 | 390,000 compounds, 0.56% hits | AlphaScreen HP1-beta / biotin-H3K9me3 peptide binding | Potency, µM (doses to about 114 µM), for the others: top-dose activity change, negative = inhibition, most hits filed as inhibitors | AID 540317; note: potency is the fitted concentration of half-maximal effect; nearly all actives have a fitted effect of over 70% in size
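HP1-beta protein (50 nM final) preincubated 30 min at room temperature with biotinylated H3(1-18)K9me3 peptide (50 nM) in PBS pH 7.4, 0.01% Tween-20, then compound added for 30 min. AlphaScreen streptavidin donor/nickel chelate acceptor beads (10 ug/mL final), 30 min dark, luminescence read.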
* hit, by the source's call; ? = inconclusive; nt = no result given; [ ] = remark or other dose. Unless noted, calls come from the whole dose curve; as a rule, active = well fitted inhibition curve with a large enough effect; inconclusive = small, poorly fitted or top-dose-only effect; inactive = no such curve, though single readings can be large or run the other way.

SMILES	TDP1 block	Six1-Eya2 inh	JMJD2A Tudor inh	CtBP-E1A inh	BAZ2B block	HP1b chromo inh
Cc1ccc2[nH]c(CSc3nnc(NC(=O)COc4ccccc4)s3)cc(=O)c2c1	3%	nt	-12%	nt	5%	25%[57 µM]
Oc1c(Br)cc(Br)cc1C=Nc1ccc2c(c1)OCCO2	0%	-6	-4%	nt	7%	50%
CC(=O)N(OCc1ccccc1)[C@@H]1c2cc(C#N)ccc2OC(C)(C)[C@H]1O	7%	nt	nt	nt	nt	nt
O=C(CSc1n[nH]c(-c2ccc(F)cc2)n1)N1CCN(c2ccc(F)cc2)CC1	8%	nt	-22%	nt	-17%	13%[57 µM]
COc1cc(/C=C(/C#N)c2nc3ccccc3[nH]2)ccc1OCC(=O)Nc1ccccc1C	1%	-3	-19%	-8	-7%	23%
CCOc1ccccc1CNc1ncnc2onc(-c3ccc(F)cc3)c12	2%	nt	15%	nt	13%[57.1 µM]	77%
O=C(O)c1cccnc1Nc1cccc(C(F)(F)F)c1	-3%	-1	6%	2	79µM*	21%
CCN(C(=O)CN1CCN(C)CC1)c1cccc2ccccc12	1%	2	1.8µM*	5	32µM*	?
CCOC(=O)C1CCN(Cc2coc3c(Cl)cc(Cl)cc3c2=O)CC1	-4%	6	20µM*	2	?	-7%
CCOc1ccccc1/C=N/Nc1ccccc1[N+](=O)[O-]	5%	-23	?	-9	?	-30%
CCCn1nnc(NC(=S)NC(=O)c2cccs2)n1	1%	0	7.9µM*	-3	-29%	-13%
Cc1ccc(NS(=O)(=O)c2cccc(C(=O)O)c2)cc1C	3%	nt	-11%	nt	nt	nt
CC(=O)c1cccc(-c2csc(N3CCC(C(N)=O)CC3)n2)c1	2%	nt	-19%	nt	50µM*	45%
O=S(=O)(Nc1ccccc1)c1cccc2nsnc12	nt	4	?	7	50µM*	?
CC(=O)N(Cc1ccc(F)cc1)C1=C(NCCc2ccccc2)C(=O)c2ccccc2C1=O	14%	?	20µM*	?	14µM*	-68%
COCCN1Cc2cc3cc(C)ccc3nc2SC1=Nc1ccc(OC)cc1	-1%	-15	-26%	-5	-34%	28%
NC(=S)N/N=C/c1coc2c(ccc3ccccc32)c1=O	8%	-2	-21%	6	-10%	44%
O=C(CSc1nnc(NC(=O)C2CCC2)s1)Nc1ccccc1F	1%	3	-33%	0	-1%	43%
CCCn1c(NCc2ccccn2)nc2ccccc21	-2%	-3	20µM*	-3	56µM*	12%
Cc1cc(=O)[nH]c(SCC(=O)c2ccc(O)c(O)c2)n1	nt	-24	-8%	0	56µM*	7%
COc1ccc(N(C)C(=O)c2nn(-c3ccc(C)cc3)c(=O)n(C)c2=O)c(OC)c1	1%	nt	-10%	nt	-8%	20%[57 µM]
O=C(OCC#CCSc1nnc(-c2cccc3ccccc23)o1)c1ccc(F)cc1F	-7%	nt	26%	nt	nt	nt
Cc1ccc(/C=C/C(=O)NCc2ccccn2)o1	14µM*	-2	50µM*	0	45µM*	?
CCN(CC)CCNc1ncnc2c1[nH]c1ccc(OC)cc12	4%	nt	nt	nt	-22%	nt
S=c1[nH]nc(-c2cccnc2)n1/N=C/c1ccccc1	7%	3	3.5µM*	1	?	-19%
Oc1ccc(C=Nc2ccc(N3CCOCC3)cc2)c(O)c1	4%	7	22µM*	0	?	?
